# Test results from PubChem BioAssay AID606 (Columbia University Molecular Screening Center, 2007).
# The whole screen tested about 52,000 compounds, of which fewer than 10 were called active. These entries were drawn from the full list. Values without a mark were called inactive.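 The calls were made as follows: active = IC50 under 40 µM in the dose-response test; inactive = IC50 of 40 µM or more, or never dose-tested.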
# Molecular target: Tyrosine-protein phosphatase non-receptor type 22 (Homo sapiens) (UniProt Q9Y2R2)
# Assay: inhibition of human PTPN22 tyrosine phosphatase – biochemical, DiFMUP fluorescence, recombinant catalytic domain, 10 µM, primary screen (AID 606)
# Conditions: recombinant LYP catalytic domain, at 10 µM, active compounds read high
# Chain of Tyrosine-protein phosphatase non-receptor type 22 (Homo sapiens) (Q9Y2R2 whole entry, looked up, the tested form may be a part): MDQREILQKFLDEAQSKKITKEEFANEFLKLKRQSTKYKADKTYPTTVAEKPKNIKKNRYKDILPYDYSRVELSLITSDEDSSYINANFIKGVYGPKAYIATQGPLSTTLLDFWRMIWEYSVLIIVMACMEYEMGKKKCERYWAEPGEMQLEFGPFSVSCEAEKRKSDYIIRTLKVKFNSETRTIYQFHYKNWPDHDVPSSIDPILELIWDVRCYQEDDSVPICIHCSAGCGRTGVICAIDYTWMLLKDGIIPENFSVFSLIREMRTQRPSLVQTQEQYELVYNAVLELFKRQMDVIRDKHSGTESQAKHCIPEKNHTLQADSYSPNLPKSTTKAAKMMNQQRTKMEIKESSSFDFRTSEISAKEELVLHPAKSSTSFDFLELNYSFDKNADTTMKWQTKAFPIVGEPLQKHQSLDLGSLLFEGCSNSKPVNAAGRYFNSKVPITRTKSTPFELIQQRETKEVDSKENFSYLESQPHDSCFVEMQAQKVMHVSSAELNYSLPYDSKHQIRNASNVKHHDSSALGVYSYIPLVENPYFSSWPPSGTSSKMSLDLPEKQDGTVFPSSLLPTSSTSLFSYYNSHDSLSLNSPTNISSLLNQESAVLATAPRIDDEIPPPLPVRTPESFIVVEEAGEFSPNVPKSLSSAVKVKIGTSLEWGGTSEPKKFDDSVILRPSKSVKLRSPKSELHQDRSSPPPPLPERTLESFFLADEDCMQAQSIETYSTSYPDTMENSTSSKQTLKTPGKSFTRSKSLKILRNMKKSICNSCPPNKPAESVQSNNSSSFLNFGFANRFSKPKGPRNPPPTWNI
row,Structure (SMILES),inhibition [%]
1,COc1ccccc1-n1c(CNc2c(C)cccc2C)nnc1SCC(=O)N1CCOCC1,19.1
2,Cc1ccc(-n2c(N)c(C(=O)N3CCOCC3)sc2=S)cc1,15.3
3,O=C1CC(c2ccc3c(c2)OCO3)Sc2nc3ccccc3n21 (stereo unspecified),11.4
4,CCCCN(CCCC)Cc1ccc(N)cc1,3.2
5,COc1ccccc1OCc1nc(C#N)c(N2CCC(C(N)=O)CC2)o1,6.04
6,COc1nc(Nc2ccc(-c3nc4ccccc4o3)cc2)nc(N2CCOCC2)n1,9.06
7,O=C(C1CCN(S(=O)(=O)c2cccc3cccnc23)CC1)N1CCc2ccccc21,2.25
8,CCCCn1c(SCC(=O)N2CCCCC2)nc2cc(S(N)(=O)=O)ccc21,17.2
9,C=CCNc1nc(NCCN2CCOCC2)nc(OC)n1,7.44
10,COC(=O)c1c(NC(=O)CC2SCC(C(=O)OC)NC2=O)sc2c1CCCC2 (stereo unspecified),-6.67
11,Cc1onc(-c2ccccc2)c1C(=O)Nc1nc(-c2ccc(F)c(F)c2)cs1,13.4
12,CN(C)S(=O)(=O)N1CCN(CC(O)COc2ccc(C(=O)c3ccccc3)cc2)CC1 (stereo unspecified),10.5
13,CCOC(=O)N1CCN(Cc2nc3c(c(=O)n(C)c(=O)n3C)n2Cc2cccc3ccccc23)CC1,7.1
14,Nc1c(S(=O)(=O)c2cccs2)c2nc3ccccc3nc2n1/N=C/c1cccc(O)c1,13.6
15,O=C(NCc1ccco1)C1CCCN(S(=O)(=O)c2ccc(-n3cnnn3)cc2)C1 (stereo unspecified),12
16,CC(=O)OCP(C)(=O)COC(C)=O,5.43
17,CCN(CC)CCOC(=O)c1ccc(N=CC2=C(O)CC(C)(C)CC2=O)cc1,4.23
18,Cc1c(N2C(=O)C(C)SC23C(=O)Nc2ccccc23)c(=O)n(-c2ccccc2)n1C (stereo unspecified),4.85
19,COc1ccc(C)cc1NC(=O)C1CCCN1S(=O)(=O)c1ccc2c(c1)CCC(=O)N2 (stereo unspecified),12
20,CCN(CC)c1ccc(NC(=O)c2ccco2)c(C)c1,15.3
21,CCc1ccc2[nH]c(=O)c(CN(CCN(C)C)C(=O)Nc3ccccc3OC)cc2c1,-7.1
22,CCOC(=O)C1CCN(C(=O)CN(C)S(=O)(=O)c2cc(C)ccc2OC)CC1,-35.9
23,CCC12CC3CC(C1)CC(C(=O)Nc1nn[nH]n1)(C3)C2,11.3

row,Structure (SMILES),inhibition [%]
1,CCN1C(=O)c2cccc3c(S(=O)(=O)Nc4c(C)n(C)n(-c5ccccc5)c4=O)ccc1c23,-6.68
2,COC(=O)C1=C(C)NC(=O)CC1c1cccc(OC)c1OC (stereo unspecified),-0.77
3,Cn1c(SCC(=O)Nc2ccc3c(c2)oc2ccccc23)nnc1-c1ccccc1,-0.68
4,CCCC(=O)C1=C(c2ccccc2)C(C#N)(C#N)C(C#N)=C1N,12
5,Cc1ccc(N(CC(=O)Nc2ccc(S(=O)(=O)N3CCOCC3)cc2)S(C)(=O)=O)cc1C,5.91
6,CCOC(=O)CSc1nc2c(c(=O)[nH]c(=O)n2C)n1CCc1ccccc1,12
7,CC(=O)NC12CC3CC(C1)CC(C(=O)OCC(=O)Nc1ncc(Cl)c(C)c1Cl)(C3)C2,3.56
8,O=C1c2ccccc2S(=O)(=O)N1CC(O)COc1ccc(Cl)cc1 (stereo unspecified),5.66
9,CCCCCC(=O)Nc1ccc(N2CCN(S(C)(=O)=O)CC2)cc1,8.48
10,CCn1cc(C(=O)NCc2ccco2)c(=O)c2cc(S(=O)(=O)N3CCC(C)CC3)ccc21,2.74
11,COC(=O)CSc1nc2c(c(=O)n(C)c(=O)n2C)n1CCCc1ccccc1,4.4
12,CCN1C(=O)c2cccc3c(S(=O)(=O)NCCCN4CCOCC4)ccc1c23,8.51
13,Cc1cc(NC(=O)COc2cccc(C)c2C)no1,11.1
14,Cn1c(SCC(N)=O)nnc1C1CCN(C(=O)NCc2ccccc2)CC1,11.9
15,CCOC(=O)c1ccc(-c2n[nH]c(=O)c3ccccc23)cc1,-0.81
16,Cc1ccc2c(c1)N(CC(=O)NCc1cccs1)C(=O)CO2,7.47
17,O=C(OCN1C(=O)c2ccccc2C1=O)c1cccs1,8.67
18,O=C(NCCCc1ccccc1)C1CCN(c2nnc(-n3cccc3)s2)CC1,1.14
19,Cn1c(=O)c2cc(S(=O)(=O)N3CCN(c4cccc(C(F)(F)F)c4)CC3)ccc2n(C)c1=O,3.54
20,CCn1c(COc2cccc(C)c2)nnc1SCC(=O)Nc1cccc(C(=O)O)c1,7.81
21,O=C(CCS(=O)(=O)Cc1ccccc1)N1CCN(Cc2ccccc2)CC1,-7.91
22,Cc1cc(Nc2cccc(Cl)c2)n2ncnc2n1,-9.28
23,COc1ccc(C(=O)NC2(C(F)(F)F)N=C3SCCN3C2=O)cc1 (stereo unspecified),96.1

row,Structure (SMILES),inhibition [%]
1,CCOC(=O)N1CCC(n2c(=S)[nH]c3cc(OC)c(OC)cc3c2=O)CC1,-14.3
2,COc1cc2c(cc1OC)CN(C(=O)Cc1ccc(OC)c(S(=O)(=O)N3CCOCC3)c1)CC2,1.37
3,CCOc1cc(C#N)c(NC(=O)c2ccco2)cc1OCC,7.92
4,Cn1nc(-c2ccc(C(=O)Nc3cccnc3)cc2)c2ccccc2c1=O,13.4
5,Cc1ccnc(NC(=O)Nc2cccc(F)c2)c1,-13.1
6,O=c1c2cc(N3CCOCC3)ccc2[nH]c(=S)n1CCCN1CCCCC1,7.14
7,COCCn1nnnc1C(c1ccc(OC)cc1OC)N1CCN(c2ccccc2)CC1 (stereo unspecified),7.1
8,COCCN(CCOC)C(=O)c1c[nH]c2ccc(S(=O)(=O)N(C)c3ccc(F)cc3)cc2c1=O,-2.71
9,C/C=C/c1ccc(OCCCCN2C(=O)NC(C)(C)C2=O)c(OC)c1,0.22
10,CCOC(=O)c1cc2c(=O)n3cccc(C)c3nc2n(Cc2ccco2)c1=NC(=O)c1cccnc1,12.3
11,CCC(C)NC(=O)CN(c1ccc(OC)cc1)S(=O)(=O)c1ccc(NC(C)=O)cc1 (stereo unspecified),-3.53
12,CC1CCCCN1CCNC(=O)Cn1nc(-c2ccccc2)ccc1=O (stereo unspecified),-5.86
13,CCOC(=O)N1CCC(NC(=O)CCC(=O)N2CC(C)Oc3ccccc32)CC1 (stereo unspecified),4.49
14,COCCn1cc(C(=O)N2CCCC(C)C2)c2c3ccccc3n(C)c2c1=O (stereo unspecified),8.11
15,CCn1c(SCC(=O)Nc2ccc(C(C)=O)cc2)nc2ccccc21,9.9
16,CC(C)C(NC(=O)C1CCCCC1)C(=O)Nc1ccc2c(c1)OCCO2 (stereo unspecified),5.06
17,Cc1cc(C)nc(N2CCN(c3ncnc4c3cnn4Cc3ccc(Cl)cc3Cl)CC2)n1,0.3
18,Cc1c(C(=O)N2CCOCC2)oc2ccc(S(=O)(=O)N3CCCCCC3)cc12,1.73
19,C=CCn1c(C)nc2c(c1=O)c1nc3ccccc3nc1n2-c1ccc(C)cc1,20.7
20,Cc1ccc(C2CC(c3ccccc3C)n3nc(N)nc3N2)cc1 (stereo unspecified),1.78
21,O=C(c1ccccc1)c1coc2ccc(O)c(CN3CCOCC3)c12,4.43
22,CCn1c(SCCC#N)nnc1-c1ccncc1,5.61
23,COC(=O)C1C(=O)C2=C(CC1C)NC(C)=C(C(=O)OC(C)C)C2c1ccc(OC)c(O)c1 (stereo unspecified),8.85

row,Structure (SMILES),inhibition [%]
1,CCOn1c(=O)c(-c2cc3ccccc3o2)[n+]([O-])c2ccccc21,7.2
2,N#C/C(=C\c1ccc[nH]1)S(=O)(=O)c1ccccc1,1.07
3,Cc1cccc(-c2noc(C3CCCCC3)n2)c1,15.8
4,CCOc1ccc(C(=O)NCCCN(CC)CC)cc1,16.6
5,CCC1CCCCN1C(=O)Cn1c(=O)oc2ccccc21 (stereo unspecified),-4.33
6,Cc1ccc(NC(=O)N(Cc2cc3cc(C)cc(C)c3[nH]c2=O)CC2COCCO2)cc1 (stereo unspecified),1.86
7,CC(C)CN1C(=O)NC(NC(=O)c2cccs2)(C(F)(F)F)C1=O (stereo unspecified),-4.34
8,CCOc1ccccc1N(C(=O)Cn1nnnc1-c1ccc(C)o1)C(CC)C(=O)NC(C)(C)C (stereo unspecified),7.35
9,O=C(NCc1ccccc1)N(Cc1nc2ccccc2c(=O)[nH]1)C1CCCC1,12.2
10,Fc1ccccc1N1CCN(c2nc3ccccc3n3nnnc23)CC1,0.81
11,CN(C(=O)COC(=O)c1nc(-c2ccccc2)n(-c2ccccc2)n1)C1CCS(=O)(=O)C1 (stereo unspecified),23.8
12,C=CCc1cccc(CNc2nc3ccccc3n2CC)c1O,8.31
13,O=C(O)CCc1ccc(-c2ccccc2)n1NC(=O)c1ccco1,13.5
14,CC1CN(C(=O)c2cc3c(=O)n4ccccc4nc3s2)CC(C)O1 (stereo unspecified),14.8
15,CC(C)CC(=O)NC1(C(F)(F)F)C(=O)Nc2c1c(=O)n(C)c(=O)n2C (stereo unspecified),1.85
16,COc1ccc(C)cc1NC(=O)CN1CCN(c2ccccc2F)CC1,9.06
17,Cc1nn2c3c(cnc2c1-c1ccccc1)C(=O)CC(c1ccco1)C3 (stereo unspecified),3.63
18,COc1nc(C)nc2c1sc(=S)n2C,-1.82
19,Cn1c(=O)c2c(nc(N3CCOCC3)n2Cc2c(F)cccc2Cl)n(C)c1=O,4.34
20,COC(=O)COC(=O)c1ccc(-n2nnnc2SC)cc1,10.7
21,O=C(CCn1c(=O)oc2ccccc21)N1CCN(C(c2ccccc2)c2ccccc2)CC1,5.67
22,O=C(Oc1ccc(OC(=O)c2ccncc2)cc1)c1ccncc1,8.57
